Common to all, as to experiment: PBM; 200 nM protein, PBS
Common to all, as to details: dsDNA, one strand shown

In test [1] the target is T1, VENTX (Homo sapiens, UniProt O95231 78-163).
T1 sequence: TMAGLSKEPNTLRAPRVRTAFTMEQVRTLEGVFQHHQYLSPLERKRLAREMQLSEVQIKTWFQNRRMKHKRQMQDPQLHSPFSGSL

Test [2] concerns the target HOXC9 (Homo sapiens, UniProt P31274 178-260, K195R).
Test [3] concerns the target HOXC9 (Homo sapiens, UniProt P31274 178-260).
In test [4] the target is HOXC9 (Homo sapiens, UniProt P31274 178-260, R193K).
Chain of HOXC9 (Homo sapiens, UniProt P31274 178-260, R193K) (P31274 178-260 R193K): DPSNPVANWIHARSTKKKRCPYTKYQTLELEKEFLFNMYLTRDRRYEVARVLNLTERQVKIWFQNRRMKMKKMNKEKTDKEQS
Test [5] deals with HOXC9 (Homo sapiens, UniProt P31274 178-260, R222W).
Chain of HOXC9 (Homo sapiens, UniProt P31274 178-260, R222W) (P31274 178-260 R222W): as the sequence (P31274 178-260 R193K) above, with K16R, R45W counted along it
The target in test [6] is T2, VENTX (Homo sapiens, UniProt O95231 78-163, Y115F).
T2 sequence: T1 sequence with Y38F

Test [7] deals with T3, SIX6 (Homo sapiens, UniProt O95475 114-200, L143V).
T3 sequence: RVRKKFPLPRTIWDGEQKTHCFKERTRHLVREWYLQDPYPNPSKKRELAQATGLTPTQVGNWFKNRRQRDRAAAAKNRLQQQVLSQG

Test [8] has as its target HOXA7 (Homo sapiens, UniProt P31268 116-202).
Test [9] addresses HOXA7 (Homo sapiens, UniProt P31268 116-202, W177C).
Test [10] has as its target HOXD13 (Homo sapiens, UniProt P35453 263-343, T313R).
The target in test [11] is HOXD13 (Homo sapiens, UniProt P35453 263-343).
Chain of HOXD13 (Homo sapiens, UniProt P35453 263-343) (P35453 263-343): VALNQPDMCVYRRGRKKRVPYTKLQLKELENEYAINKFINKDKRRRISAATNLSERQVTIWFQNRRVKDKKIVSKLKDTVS
Test [12] addresses VAX1 (Homo sapiens, UniProt Q5SQQ9 86-172).
Test [13] addresses HOXD13 (Homo sapiens, UniProt P35453 263-343, T313A).
Test [14] addresses VAX1 (Homo sapiens, UniProt Q5SQQ9 86-172, T142I).
Test [15] deals with VAX1 (Homo sapiens, UniProt Q5SQQ9 86-172, K157R).
Chain of VAX1 (Homo sapiens, UniProt Q5SQQ9 86-172, K157R) (Q5SQQ9 86-172 K157R): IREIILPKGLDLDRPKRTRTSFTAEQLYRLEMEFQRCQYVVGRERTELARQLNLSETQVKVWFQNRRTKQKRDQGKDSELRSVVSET
Test [16] addresses HOXB6 (Homo sapiens, UniProt P17509 132-218, K202E).
The target in test [17] is HOXA4 (Homo sapiens, UniProt Q00056 201-287, R217L).
Chain of HOXA4 (Homo sapiens, UniProt Q00056 201-287, R217L) (Q00056 201-287 R217L): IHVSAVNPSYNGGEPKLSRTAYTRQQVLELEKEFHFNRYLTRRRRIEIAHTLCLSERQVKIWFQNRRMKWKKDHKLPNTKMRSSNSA
Test [18] has as its target HOXC10 (Homo sapiens, UniProt Q9NYD6 254-340, K271E).
For test [19], the target named is MSX2 (Homo sapiens, UniProt P35548 130-214, F161Y).
Chain of MSX2 (P35548 130-214 F161Y): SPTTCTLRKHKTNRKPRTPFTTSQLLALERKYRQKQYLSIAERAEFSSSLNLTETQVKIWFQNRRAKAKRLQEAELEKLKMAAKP
In test [20] the target is HOXA4 (Homo sapiens, UniProt Q00056 201-287, W262F).
Chain of HOXA4 (Homo sapiens, UniProt Q00056 201-287, W262F) (Q00056 201-287 W262F): as the sequence (Q00056 201-287 R217L) above, with L17R, W62F counted along it
For test [21], the target named is HOXB6 (Homo sapiens, UniProt P17509 132-218).
Chain of HOXB6 (Homo sapiens, UniProt P17509 132-218) (P17509 132-218): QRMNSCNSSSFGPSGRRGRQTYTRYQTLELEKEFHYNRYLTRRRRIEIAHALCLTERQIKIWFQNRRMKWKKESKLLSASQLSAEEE
Test [22] addresses PRRX1 (Homo sapiens, UniProt P54821 80-166, F113S).
Test [23] has as its target PITX2 (Homo sapiens, UniProt Q99697 72-157).
Test [24] has as its target CRX (Homo sapiens, UniProt O43186 26-111, R41L).
Test [25] addresses PRRX1 (Homo sapiens, UniProt P54821 80-166).
Test [26] deals with T4, NKX2-6 (Homo sapiens, UniProt A6NCS4 118-204).
T4 sequence: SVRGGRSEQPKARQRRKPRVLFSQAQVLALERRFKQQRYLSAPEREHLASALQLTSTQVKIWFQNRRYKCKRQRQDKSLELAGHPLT

For test [27], the target named is T5, NKX2-6 (Homo sapiens, UniProt A6NCS4 118-204, F151L).
T5 sequence: T4 sequence with F34L

Test [28] concerns the target ALX4 (Homo sapiens, UniProt Q9H161 200-286).
The target of test [29] is ALX4 (Homo sapiens, UniProt Q9H161 200-286, Q225E).
Chain of ALX4 (Homo sapiens, UniProt Q9H161 200-286, Q225E) (Q9H161 200-286 Q225E): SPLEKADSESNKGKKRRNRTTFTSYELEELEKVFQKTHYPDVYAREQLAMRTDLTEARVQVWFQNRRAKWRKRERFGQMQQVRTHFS
Test [30] has as its target T6, PAX4 (Homo sapiens, UniProt O43316 9-242, R200K).
T6 sequence: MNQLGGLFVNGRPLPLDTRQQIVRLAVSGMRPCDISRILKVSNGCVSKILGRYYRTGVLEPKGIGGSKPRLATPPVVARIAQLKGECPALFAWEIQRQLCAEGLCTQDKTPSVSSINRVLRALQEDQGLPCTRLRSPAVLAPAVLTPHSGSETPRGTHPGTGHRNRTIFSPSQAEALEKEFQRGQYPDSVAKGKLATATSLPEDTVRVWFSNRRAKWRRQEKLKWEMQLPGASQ

Test [31] concerns the target T7, PAX4 (Homo sapiens, UniProt O43316 9-242).
T7 sequence: T6 sequence with K192R

Test [32] addresses T8, PAX4 (Homo sapiens, UniProt O43316 9-242, R200Q).
T8 sequence: T6 sequence with K192Q

For test [33], the target named is T9, PAX4 (Homo sapiens, UniProt O43316 9-242, F177V).
T9 sequence: T6 sequence with F169V, K192R

Residue numbers refer to the chain shown, from its start.

Chain of HOXC9 (Homo sapiens, UniProt P31274 178-260) (P31274 178-260): as the sequence (P31274 178-260 R193K) above, with K16R counted along it
Chain of HOXA7 (Homo sapiens, UniProt P31268 116-202) (P31268 116-202): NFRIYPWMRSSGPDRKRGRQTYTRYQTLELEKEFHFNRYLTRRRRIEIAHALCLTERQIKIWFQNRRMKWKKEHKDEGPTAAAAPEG
Chain of HOXA7 (Homo sapiens, UniProt P31268 116-202, W177C) (P31268 116-202 W177C): as the sequence (P31268 116-202) above, with W62C counted along it
Chain of HOXC9 (Homo sapiens, UniProt P31274 178-260, K195R) (P31274 178-260 K195R): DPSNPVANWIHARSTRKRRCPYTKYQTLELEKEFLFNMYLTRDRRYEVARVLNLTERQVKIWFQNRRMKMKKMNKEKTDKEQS
Chain of VAX1 (Homo sapiens, UniProt Q5SQQ9 86-172) (Q5SQQ9 86-172): as the sequence (Q5SQQ9 86-172 K157R) above, with R72K counted along it
Chain of HOXB6 (Homo sapiens, UniProt P17509 132-218, K202E) (P17509 132-218 K202E): as the sequence (P17509 132-218) above, with K71E counted along it
Chain of HOXD13 (Homo sapiens, UniProt P35453 263-343, T313R) (P35453 263-343 T313R): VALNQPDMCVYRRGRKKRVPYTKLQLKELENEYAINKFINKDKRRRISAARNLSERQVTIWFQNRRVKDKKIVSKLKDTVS
Chain of VAX1 (Homo sapiens, UniProt Q5SQQ9 86-172, T142I) (Q5SQQ9 86-172 T142I): as the sequence (Q5SQQ9 86-172 K157R) above, with T57I, R72K counted along it
Chain of HOXC10 (Q9NYD6 254-340 K271E): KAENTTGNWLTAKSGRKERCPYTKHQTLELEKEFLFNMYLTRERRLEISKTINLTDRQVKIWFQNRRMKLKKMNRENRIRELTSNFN
Chain of CRX (O43186 26-111 R41L): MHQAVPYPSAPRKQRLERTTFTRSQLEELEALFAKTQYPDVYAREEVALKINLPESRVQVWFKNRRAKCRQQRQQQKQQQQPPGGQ
Chain of HOXD13 (Homo sapiens, UniProt P35453 263-343, T313A) (P35453 263-343 T313A): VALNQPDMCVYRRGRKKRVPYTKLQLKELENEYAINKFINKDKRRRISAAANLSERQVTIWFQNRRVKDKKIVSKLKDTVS
Chain of ALX4 (Homo sapiens, UniProt Q9H161 200-286) (Q9H161 200-286): as the sequence (Q9H161 200-286 Q225E) above, with E26Q counted along it
Chain of PRRX1 (Homo sapiens, UniProt P54821 80-166, F113S) (P54821 80-166 F113S): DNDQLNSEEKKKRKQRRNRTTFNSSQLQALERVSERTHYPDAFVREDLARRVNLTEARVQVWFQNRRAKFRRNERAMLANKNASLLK
Chain of PRRX1 (Homo sapiens, UniProt P54821 80-166) (P54821 80-166): as the sequence (P54821 80-166 F113S) above, with S34F counted along it

Turning to AATAACCG, in test [1], the binding signal is 10.1 upbm affinity estimate (log intensity, higher = more binding, comparable within an allelic series).

In the case of CCCCAGCC, the binding signal in test [2] is 9.49 upbm affinity estimate (log intensity, higher = more binding, comparable within an allelic series); in test [3] it was 9.68 upbm affinity estimate (log intensity, higher = more binding, comparable within an allelic series); in [4] it was 9.69 upbm affinity estimate (log intensity, higher = more binding, comparable within an allelic series); in test [5] it was 9.68 upbm affinity estimate (log intensity, higher = more binding, comparable within an allelic series).

Consider CATCATCA, for which the binding signal in test [1] was 10.4 upbm affinity estimate (log intensity, higher = more binding, comparable within an allelic series).

As for GATGATCA, the binding signal in test [1] was 9.89 upbm affinity estimate (log intensity, higher = more binding, comparable within an allelic series); in test [6], 9.51 upbm affinity estimate (log intensity, higher = more binding, comparable within an allelic series).

Turning to GGGCACGA, the binding signal is 9.75 upbm affinity estimate (log intensity, higher = more binding, comparable within an allelic series) in test [2]; 9.85 upbm affinity estimate (log intensity, higher = more binding, comparable within an allelic series) in test [3]; 9.76 upbm affinity estimate (log intensity, higher = more binding, comparable within an allelic series) in test [4]; 9.89 upbm affinity estimate (log intensity, higher = more binding, comparable within an allelic series) in [5].

In the case of CGTGATCA, the binding signal is 9.86 upbm affinity estimate (log intensity, higher = more binding, comparable within an allelic series) in [1] and 9.57 upbm affinity estimate (log intensity, higher = more binding, comparable within an allelic series) in test [6].

Take ACCGATCT: the binding signal in test [1] was 9.79 upbm affinity estimate (log intensity, higher = more binding, comparable within an allelic series).

AAAATGCT: in test [1], the binding signal is 9.84 upbm affinity estimate (log intensity, higher = more binding, comparable within an allelic series).

As to CACGTTTA, in test [1], the binding signal is 10.1 upbm affinity estimate (log intensity, higher = more binding, comparable within an allelic series).

In the case of GGATATAA, the binding signal in test [7] is 10.5 upbm affinity estimate (log intensity, higher = more binding, comparable within an allelic series).

As for AATGGGGA, in test [1], the binding signal is 10.3 upbm affinity estimate (log intensity, higher = more binding, comparable within an allelic series).

Consider CTCACCAG, for which the binding signal was 9.79 upbm affinity estimate (log intensity, higher = more binding, comparable within an allelic series) in test [2]; 9.75 upbm affinity estimate (log intensity, higher = more binding, comparable within an allelic series) in test [3]; 9.75 upbm affinity estimate (log intensity, higher = more binding, comparable within an allelic series) in [4]; 9.9 upbm affinity estimate (log intensity, higher = more binding, comparable within an allelic series) in [5].

As for CCGTTATA, the binding signal is 11.3 upbm affinity estimate (log intensity, higher = more binding, comparable within an allelic series) in test [2]; 11.3 upbm affinity estimate (log intensity, higher = more binding, comparable within an allelic series) in test [3]; 11.2 upbm affinity estimate (log intensity, higher = more binding, comparable within an allelic series) in [4]; 10.3 upbm affinity estimate (log intensity, higher = more binding, comparable within an allelic series) in test [5].

With GCTCGGTA, the binding signal in test [8] is 8.46 upbm affinity estimate (log intensity, higher = more binding, comparable within an allelic series); in test [9] it was 8.43 upbm affinity estimate (log intensity, higher = more binding, comparable within an allelic series).

ATTACCAC: the binding signal in test [8] is 10.4 upbm affinity estimate (log intensity, higher = more binding, comparable within an allelic series); in [10] it was 10.1 upbm affinity estimate (log intensity, higher = more binding, comparable within an allelic series); in test [11] it was 10.7 upbm affinity estimate (log intensity, higher = more binding, comparable within an allelic series); in [9], 8.73 upbm affinity estimate (log intensity, higher = more binding, comparable within an allelic series).

Regarding AGGGCGGC, the binding signal in [8] was 8.44 upbm affinity estimate (log intensity, higher = more binding, comparable within an allelic series); in test [10] it was 9.45 upbm affinity estimate (log intensity, higher = more binding, comparable within an allelic series); in test [11], 9.52 upbm affinity estimate (log intensity, higher = more binding, comparable within an allelic series); in test [12], 7.1 upbm affinity estimate (log intensity, higher = more binding, comparable within an allelic series); in [13], 9.5 upbm affinity estimate (log intensity, higher = more binding, comparable within an allelic series); in [14], 6.95 upbm affinity estimate (log intensity, higher = more binding, comparable within an allelic series). The binding signal in test [9] is 8.27 upbm affinity estimate (log intensity, higher = more binding, comparable within an allelic series); in test [15], 6.98 upbm affinity estimate (log intensity, higher = more binding, comparable within an allelic series).

Take AATTACCT: the binding signal was 11.3 upbm affinity estimate (log intensity, higher = more binding, comparable within an allelic series) in test [8]; 9.87 upbm affinity estimate (log intensity, higher = more binding, comparable within an allelic series) in [16]; 12.1 upbm affinity estimate (log intensity, higher = more binding, comparable within an allelic series) in test [17]; 11.9 upbm affinity estimate (log intensity, higher = more binding, comparable within an allelic series) in [18]; 12.9 upbm affinity estimate (log intensity, higher = more binding, comparable within an allelic series) in test [19]; 8.74 upbm affinity estimate (log intensity, higher = more binding, comparable within an allelic series) in test [9]. In addition, the binding signal in [20] is 11.5 upbm affinity estimate (log intensity, higher = more binding, comparable within an allelic series); in [21] it was 11.8 upbm affinity estimate (log intensity, higher = more binding, comparable within an allelic series).

For the sequence CATTATTA, the binding signal is 11.1 upbm affinity estimate (log intensity, higher = more binding, comparable within an allelic series) in test [8]; 10 upbm affinity estimate (log intensity, higher = more binding, comparable within an allelic series) in test [16]; 8.89 upbm affinity estimate (log intensity, higher = more binding, comparable within an allelic series) in test [9].

In the case of AAGATTAG, the binding signal is 9.43 upbm affinity estimate (log intensity, higher = more binding, comparable within an allelic series) in [8]; 10.4 upbm affinity estimate (log intensity, higher = more binding, comparable within an allelic series) in [22]; 12.4 upbm affinity estimate (log intensity, higher = more binding, comparable within an allelic series) in test [23]; 8.65 upbm affinity estimate (log intensity, higher = more binding, comparable within an allelic series) in test [9]; 12.4 upbm affinity estimate (log intensity, higher = more binding, comparable within an allelic series) in test [24]; 12.3 upbm affinity estimate (log intensity, higher = more binding, comparable within an allelic series) in test [25].

As to CCGGGGGC, the binding signal in test [8] is 8.67 upbm affinity estimate (log intensity, higher = more binding, comparable within an allelic series); in test [26] it was 9.19 upbm affinity estimate (log intensity, higher = more binding, comparable within an allelic series); in test [27] it was 8.93 upbm affinity estimate (log intensity, higher = more binding, comparable within an allelic series); in [9] it was 8.26 upbm affinity estimate (log intensity, higher = more binding, comparable within an allelic series).

For the sequence CTGCTTCA, the binding signal is 8.51 upbm affinity estimate (log intensity, higher = more binding, comparable within an allelic series) in [8]; 7.83 upbm affinity estimate (log intensity, higher = more binding, comparable within an allelic series) in test [23]; 8.44 upbm affinity estimate (log intensity, higher = more binding, comparable within an allelic series) in test [9].

For GGCCTGAA, the binding signal is 8.61 upbm affinity estimate (log intensity, higher = more binding, comparable within an allelic series) in test [8] and 8.38 upbm affinity estimate (log intensity, higher = more binding, comparable within an allelic series) in test [9].

With AGGGCATG, the binding signal in test [8] is 8.51 upbm affinity estimate (log intensity, higher = more binding, comparable within an allelic series); in test [23], 7.96 upbm affinity estimate (log intensity, higher = more binding, comparable within an allelic series); in test [9], 8.49 upbm affinity estimate (log intensity, higher = more binding, comparable within an allelic series).

Consider ACCCAGCC, for which the binding signal is 8.44 upbm affinity estimate (log intensity, higher = more binding, comparable within an allelic series) in [8]; 8.13 upbm affinity estimate (log intensity, higher = more binding, comparable within an allelic series) in test [28]; 8.18 upbm affinity estimate (log intensity, higher = more binding, comparable within an allelic series) in test [29]; 7.07 upbm affinity estimate (log intensity, higher = more binding, comparable within an allelic series) in test [12]; 7.26 upbm affinity estimate (log intensity, higher = more binding, comparable within an allelic series) in test [14]; 8.42 upbm affinity estimate (log intensity, higher = more binding, comparable within an allelic series) in [9]. In addition, the binding signal in [15] was 7 upbm affinity estimate (log intensity, higher = more binding, comparable within an allelic series).

On to GATTACAC, for which the binding signal in test [8] is 9.6 upbm affinity estimate (log intensity, higher = more binding, comparable within an allelic series); in test [30], 10.9 upbm affinity estimate (log intensity, higher = more binding, comparable within an allelic series); in test [31], 11.2 upbm affinity estimate (log intensity, higher = more binding, comparable within an allelic series); in test [32] it was 11 upbm affinity estimate (log intensity, higher = more binding, comparable within an allelic series); in test [33], 10.3 upbm affinity estimate (log intensity, higher = more binding, comparable within an allelic series); in test [9], 8.73 upbm affinity estimate (log intensity, higher = more binding, comparable within an allelic series).
